Experimental data from PubChem BioAssay (NCI).
The panel holds about 79,000 compounds, 15% with a hit somewhere; the sample as a whole holds those more often. No stated cut-off is given here; in the data, active means growth inhibition above about 70%; inactive means the rest.

Experiments:
[1] = NCI Yeast Anticancer Drug Screen. Data for the rad50 strain (AID 155);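 further: 0% = growth of vehicle-only cultures of the same strain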; conditions: S. cerevisiae rad50 strain growth inhibition; at 50.0 µM; hits give high values
Procedure, shortened: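 Inhibition values express reduced yeast growth in compound-treated cultures relative to vehicle-treated controls.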

[2] = NCI Yeast Anticancer Drug Screen. Data for the mec2-1 strain (AID 157); conditions: S. cerevisiae mec2-1 strain, at 50.0 µM, hits give high values
Procedure, shortened: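 Each compound was tested on mec2-1 yeast, a strain altered in DNA damage repair or cell cycle control. Growth inhibition is reported relative to vehicle.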

[3] = NCI Yeast Anticancer Drug Screen. Data for the sgs1 mgt1 strain (AID 161);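 further: 0% = growth of cultures given vehicle only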; conditions: S. cerevisiae sgs1 mgt1 strain, at 50.0 µM, hits give high values
Procedure, shortened: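 Genetically altered yeast, compound exposure, growth inhibition relative to vehicle.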

[4] = NCI Yeast Anticancer Drug Screen. Data for the cln2 rad14 strain (AID 165);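 further: 0% = growth equal to vehicle treated cultures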; conditions: S. cerevisiae cln2 rad14 strain, at 50.0 µM, hits give high values
Procedure, shortened: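 Test compounds were added to cln2 rad14 yeast cultures; inhibition of growth was then determined by comparison with vehicle treatment.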

[5] = NCI Yeast Anticancer Drug Screen. Data for the bub3 strain (AID 167); conditions: S. cerevisiae bub3 mutant strain, at 50.0 µM, hits give high values
Procedure, shortened: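 Steps: expose the mutant yeast strain to compound; grow alongside vehicle-treated cultures; measure growth; express inhibition against the vehicle cultures.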

[6] = NCI Yeast Anticancer Drug Screen. Data for the mlh1 rad18 strain (AID 175); conditions: S. cerevisiae mlh1 rad18 strain growth inhibition; at 50.0 µM; hits give high values
Procedure, shortened: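 Inhibition values reflect reduced growth of mutant yeast versus vehicle-treated controls following compound exposure; the mutations affect DNA damage repair.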

Measured: growth inhibition

O=C(OCC(O)C(O)C(O)C(SCc1ccccc1)SCc1ccccc1)c1ccc([N+](=O)[O-])cc1 (stereo unspecified)
inactive: [1] 23.6% | [2] 3.1% | [3] 31.6% | [4] 20.4% | [5] -1% | [6] 5.85%

O=C1NC2(CCCCC2)C(=O)N1CCN1C(=O)NC2(CCCCC2)C1=O
inactive: [1] 6.7% | [2] 4.2% | [3] -1.8% | [4] 8.85% | [5] -14.3% | [6] -10.5%

OCC(CO)(CO)CO
inactive: [1] 18.9% | [2] -0.7% | [3] -6.8% | [4] -16.1% | [5] 28.8% | [6] -5.3%

C1=COC(C=Nc2ccccc2)CC1 (stereo unspecified)
inactive: [1] -12.3% | [2] 13.8% | [3] 4.5% | [4] -18.2% | [5] 15.8% | [6] -12.6%

COc1ccc2nc3cc(Cl)ccc3c(NCCCC3CCCN4CCCCC34)c2c1 (stereo unspecified)
inactive: [1] 50% | [2] 40.5% | [3] 2% | [4] 6.15% | [5] 11.7% | [6] 38.4%

COc1ccc(NC(=S)NC(=O)c2ccccc2)cc1OC
inactive: [1] 31.8% | [2] 4.15% | [3] 21.9% | [4] 3% | [5] -1.2% | [6] 15.4%

C=C(C)COc1c(C)c(C)c(OCC(C)C)c(C)c1C
inactive: [1] -4.35% | [2] 9.75% | [3] -0.75% | [4] -8.75% | [5] 3.2% | [6] -10.9%

CC1C=CC(C)N(c2nnnn2C)N1c1nnnn1C (stereo unspecified)
inactive: [1] -11.6% | [2] 9.75% | [3] 14.9% | [4] -6.3% | [5] -2.6% | [6] -3.9%

CCS(=O)O
inactive: [1] -21.2% | [2] 15.9% | [3] 1.3% | [4] -4.25% | [5] -6.8% | [6] -8.9%

Brc1ccc(-c2cc(-c3ccc4c(c3)OCO4)c(-c3cccs3)n2Cc2ccccc2)cc1
inactive: [1] -17.9% | [2] -7.55% | [3] -0.5% | [4] 20.1% | [5] -24.6% | [6] -30.1%

CCC(=O)c1cccc(-c2ccccc2)c1C
inactive: [1] 7% | [2] -13.5% | [3] -2.5% | [4] 4.25% | [5] 11.7% | [6] 11.5%

c1ccc2c(-c3nn[nH]n3)nccc2c1
inactive: [1] 11.6% | [2] -16.2% | [3] -6.5% | [4] -16.9% | [5] -19.9% | [6] -10.9%

CCS(=O)(=O)C(S(C)(=O)=O)S(=O)(=O)C(C)C (stereo unspecified)
inactive: [1] -1.65% | [2] 31.6% | [3] 8.45% | [4] -9.15% | [5] 26.8% | [6] 14%

CC(=O)Nc1cc(Cl)ccc1C
inactive: [1] 39.7% | [2] 29.9% | [3] 26.3% | [4] 16.1% | [5] 5.95% | [6] 24.1%

COC(=O)c1cccc2c1Cc1cc(N)ccc1-2
inactive: [1] -7.9% | [2] -16.8% | [3] -19.6% | [4] -21.4% | [5] 9.7% | [6] -12.2%

Cc1c2oc3c(C)ccc(C(=O)NCCc4ccco4)c3nc-2c(C(=O)NCCc2ccco2)c(N)c1=O
inactive: [1] 39.5% | [2] 7.85% | [3] 12.8% | [4] 15.7% | [5] 0.75% | [6] 44.4%

Cc1csc2nc(-c3cccs3)nn12
inactive: [1] 0.75% | [2] -15.4% | [3] 7.4% | [4] -1.55% | [5] -7.15% | [6] -9.1%

Cc1ccc(S(=O)(=O)N2CCCC2C(=O)O[C@H]2CC[C@H]3CC=C[C@H]32)cc1 (stereo partly specified)
inactive: [1] -15.6% | [2] -44.7% | [3] -8.2% | [4] -8.45% | [5] -5.25% | [6] -21.6%

COc1ccc(N2C(=O)[C@@H]3[C@H](C2=O)c2[nH]c4ccccc4c2C2CCC(C(C)(C)C)C[C@@H]23)cc1 (stereo partly specified)
inactive: [1] 29.6% | [2] 4.1% | [3] 12.3% | [4] 31.4% | [5] 6.2% | [6] 7.85%

Nc1on(C(=O)c2ccccc2)c(=O)c1Cc1ccccc1
inactive: [1] -19.2% | [2] 3.6% | [3] 15.9% | [4] -36% | [5] 2.25% | [6] -2.1%

COc1ccc(C(=O)O/N=C2/CCC/C2=C\c2ccccc2)cc1
inactive: [1] 13.8% | [2] 13.2% | [3] 33.6% | [4] 26.4% | [5] 10.9% | [6] 8.4%
